From PubChem BioAssay
An excerpt weighted towards active compounds, which were near 3.5% of everything screened.
GPR151 activ = activates the human receptor GPR151; activation, % at 11.2 µM; 650,000 compounds, 1% hits; PathHunter beta-arrestin GPR151 cells, luminescence; AID 1508602; in the data active means activation above about 4.9%;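 further: 0% = median of compound wells and 100% = cells with positive control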
Target sequence (Q8TDV0 whole entry, looked up): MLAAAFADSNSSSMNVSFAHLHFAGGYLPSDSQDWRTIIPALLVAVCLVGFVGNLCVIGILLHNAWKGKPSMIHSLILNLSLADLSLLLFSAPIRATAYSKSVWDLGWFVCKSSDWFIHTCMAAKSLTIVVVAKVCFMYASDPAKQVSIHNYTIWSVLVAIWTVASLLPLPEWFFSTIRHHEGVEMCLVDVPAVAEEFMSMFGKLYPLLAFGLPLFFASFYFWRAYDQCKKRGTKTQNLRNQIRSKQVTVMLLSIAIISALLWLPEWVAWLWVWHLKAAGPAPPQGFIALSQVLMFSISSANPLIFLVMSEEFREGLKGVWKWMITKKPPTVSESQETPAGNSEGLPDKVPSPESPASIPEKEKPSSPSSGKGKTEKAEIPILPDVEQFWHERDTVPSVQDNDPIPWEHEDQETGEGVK
MITF primary = inhibitors of human MITF. O75030. AlphaScreen MITF homodimerization, bead proximity signal. inhibition, % at 2.6 µM. 650,000 compounds, 0.91% hits. AID 1259374; in the data active means inhibition above about 50%;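 further: 0% = vehicle wells with protein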
TEAD-YAP block = TEAD-YAP interaction inhibition | HEK-TIYL cells, TEAD-Gal4/YAP UAS-luciferase luminescence | inhibition, % at 9.12 µM | 640,000 compounds, 1.4% hits; in the data active means inhibition above about 32%;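 further: 0% = median of test compound wells and 100% = reference inhibitor wells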
FBW7 act = human FBW7 E3 ligase activation, primary screen; Q969H0; AlphaScreen FBW7–phospho-cyclin E peptide binding, activator screen; normalized activity (activation), % at 26.1 µM; 650,000 compounds, 0.13% hits; AID 1259310; in the data active means normalized activity above about 1.9%;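 further: purified mutant Fbw7 with reduced substrate affinity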
The depositor's hits bear a star; ! = a repeat was not active.

SMILES	GPR151 activ	MITF primary	TEAD-YAP block	FBW7 act
O=C(Cc1ccc(Cl)cc1)Nc1ccc2oc(-c3ccccc3F)nc2c1	-1	2	-13	0
O=C(COc1ccccc1-c1ccccc1)N/N=C/c1cccnc1	-1	-2	47*	0
CCOc1c(Br)cc(C(N)=O)cc1OC	2	-1	2	0
CCn1c2ccccc2c2cc(CN3CCN(Cc4ccc5c(c4)c4ccccc4n5CC)CC3)ccc21	0	8	0	0
COc1ccccc1NC(=O)Cn1cnc2sc(C(=O)Nc3ccc(C)c(F)c3)c(C)c2c1=O	-1	12	-12	1.9*
COC(=O)c1ccc2c(c1)C(=O)/C(=C/c1cc(OC)c(OC)c(OC)c1)O2	1	5	-8	0
COc1cccc(C(=O)N2CCN(Cc3ccc4ccccc4c3)CC2)c1	-1	7	9	0
COc1ccc(CCc2nnc(CCC(=O)NCc3ccccc3F)o2)cc1	0	-26	-47	0
COc1cccc(C2NC(=O)NC(C)=C2C(=O)Nc2ccc(F)cc2)c1OC (configuration not stated)	-2	-16	43*	0
Cc1ccc(C(=O)Nc2noc3ccccc23)cc1	-5	5	76*	0
CCC(CO)Nc1ccc2ncc(-c3cncc(OC)c3)n2n1 (configuration not stated)	0	6	54*	0
COc1ccc(OC)c(C(=O)COc2ccccc2C#N)c1	0	19	41*	0
Oc1ccc(N=Nc2ncn[nH]2)c(O)c1	0	92*	11	0
O=C(Nc1ccc(Br)cc1)c1cc(S(=O)(=O)N2CCN(c3ccccc3F)CC2)ccc1F	1	8	-11	0
N#Cc1cc2cc3c(cc2nc1NCCCNC(=O)Cc1ccccc1)OCO3	-1	10	34*	0
COc1cc(C(=O)Nc2cc([N+](=O)[O-])cc3oc(-c4ccccc4)cc23)cc(OC)c1OC	-1	-12	4	0
Cc1ccccc1C(C(=O)Nc1ccc(F)cc1)N(C(=O)c1cnccn1)c1ccccc1 (configuration not stated)	0	4	-3	0
c1ccc(-n2cnc3c(NCc4nc5ccccc5[nH]4)nc(Nc4ccc(-n5ccnc5)cc4)nc32)cc1	-1	2	57*	0
O=C(Nc1ccc2ncsc2c1)c1ccc2c(c1)OCCO2	-8	3	86*	0
COc1cc(/C=C(\C#N)C(=O)Nc2ccc(O)cc2)cc(Cl)c1O	0	3	54*	0
O=C(NC1CCCCC1)c1ccc(S(=O)(=O)C(F)F)cc1	3	1	-8	0
COc1ccc(/C=N/NC(=O)CSc2ccccn2)c(OC)c1	-2	21	-5	0
COc1cccc(-c2ccnc(-n3ncc(C(=O)NCc4ccccn4)c3C3CC3)n2)c1	0	14	14	0
CC(C)NCC(O)Cn1c2ccc(Br)cc2c2cc(Br)ccc21 (configuration not stated)	1	2	-5	0
CC(=O)C1=C(c2ccc3c(c2)CCCC3)N(C(C)=O)n2cnnc2S1	2	9	38*	0
SMILES	GPR151 activ	MITF primary	TEAD-YAP block	FBW7 act
CC1(C)N=C(C(=O)c2ccccc2)N(O)C1(O)c1ccccc1 (configuration not stated)	0	-5	2	0
CNC(=O)c1ccccc1Nc1cc(Nc2ccc(C(=O)NC[C@H](O)C(=O)N(C)C)cc2OC)ncc1C(F)(F)F	-1	29	17	0
CC(C)CN1C(=O)N(c2cccc(Cl)c2)C(n2oc(=O)n(-c3cccc(Cl)c3)c2=O)C1(C)C (configuration not stated)	-1	6	-3	0
COc1cccc(/C=C/C(=O)c2c(C)cc(C)[nH]c2=O)c1O	0	2	1	0
O=c1c(-c2ccc(O)cc2)coc2cc(O)cc(O)c12	-2	15	44*!	0
CCOc1ccccc1OCC(=O)N/N=C/c1ccccc1O	0	-6	59*	-2
C/C(=N\NC(=O)c1nnn(-c2nonc2N)c1-c1ccccc1)c1ccc(O)cc1O	2	-2	43*	0
CCSc1nc2scc(C(F)(F)F)n2c(=O)c1C(=O)NCc1c(F)cccc1F	1	14	13	0
Nc1cc(N)nc(SCC(=O)NCCOc2ccccc2)n1	-1	11	16	2.2*
Cc1ccc(-c2cnc3ccc(NC4CCC(O)CC4)nn23)cc1C (configuration not stated)	0	-21	-7	0
